An excerpt weighted towards active compounds, which were near 4.7% of everything screened.
Plk1 PBD FP – blocks phosphopeptide binding to human Plk1 polo box domain; Plk1 PBD phosphopeptide binding, fluorescence polarization; P53350; inhibition, %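 (tested at about 20 µM)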; AID 693; 97,000 compounds, 0.13% hits; in the data active means inhibition above about 34%, passing the limit was not always enough
SDO1 yeast rescue – restores growth of sdo1-depleted yeast. 140,000 compounds, 0.21% hits. z-score at 10 µM. S. cerevisiae sdo1-depleted JHY4D growth rescue, OD600 30 h; stronger effect = higher value; pdr5 snq2 efflux-pump mutant strain;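 active means z-score above 3 at both the 24 hr and the 30 hr optical density reads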;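 further: z-score against mean and SD of all compound wells on the same plate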
PTK2B oligo ant – antagonists of human Pyk2 oligomerization; Q14289; z-score (the deposit names both 25 µM and 10 µM); AID 1347419; Q293 cells, Pyk2 FERM NanoBiT luminescence; stronger effect = lower value; 99,000 compounds, 0.83% hits;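 active means Z-score of -3 or lower, scaled per plate to the spread of control and sample wells; inactive means z-score above -3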;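 further: negative z-score means lost luminescence so less FERM oligomerization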
Target sequence (Q14289 whole entry, looked up): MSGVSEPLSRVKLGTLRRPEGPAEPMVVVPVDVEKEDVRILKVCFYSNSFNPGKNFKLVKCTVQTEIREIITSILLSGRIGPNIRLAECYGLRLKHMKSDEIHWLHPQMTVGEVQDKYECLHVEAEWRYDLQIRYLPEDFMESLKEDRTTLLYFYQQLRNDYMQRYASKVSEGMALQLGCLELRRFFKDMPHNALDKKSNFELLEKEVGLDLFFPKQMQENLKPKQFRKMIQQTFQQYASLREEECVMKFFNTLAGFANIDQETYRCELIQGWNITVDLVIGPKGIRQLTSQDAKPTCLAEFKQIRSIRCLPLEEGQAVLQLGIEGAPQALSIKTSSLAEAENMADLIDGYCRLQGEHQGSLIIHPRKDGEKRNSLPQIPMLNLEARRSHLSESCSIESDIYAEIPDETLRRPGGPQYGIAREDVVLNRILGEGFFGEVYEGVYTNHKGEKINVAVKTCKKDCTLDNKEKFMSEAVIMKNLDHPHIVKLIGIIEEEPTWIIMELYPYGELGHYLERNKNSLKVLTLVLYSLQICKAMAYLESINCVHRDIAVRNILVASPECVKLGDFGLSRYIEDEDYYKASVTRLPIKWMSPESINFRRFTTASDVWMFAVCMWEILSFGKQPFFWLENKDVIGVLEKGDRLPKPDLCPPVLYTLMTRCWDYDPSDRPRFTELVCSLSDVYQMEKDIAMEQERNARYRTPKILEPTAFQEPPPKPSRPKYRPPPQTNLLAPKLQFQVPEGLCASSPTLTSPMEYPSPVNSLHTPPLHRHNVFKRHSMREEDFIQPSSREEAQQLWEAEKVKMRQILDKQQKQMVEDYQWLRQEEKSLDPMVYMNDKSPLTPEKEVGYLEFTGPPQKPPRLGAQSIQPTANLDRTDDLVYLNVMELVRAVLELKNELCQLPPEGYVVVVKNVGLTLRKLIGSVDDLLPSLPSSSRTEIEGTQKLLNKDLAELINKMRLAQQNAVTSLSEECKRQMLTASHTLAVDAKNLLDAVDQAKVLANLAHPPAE
Cav3 T inh – human Cav3.2 channel inhibition, primary screen | AID 449739 | B-score at 10 µM | 100,000 compounds, 4% hits | O95180 | Cav3.2-expressing cells, Fluo-4 calcium fluorescence FDSS; stronger effect = lower value;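 active means single-dose well whose peak fluorescence ratio is a statistical outlier from its plate by either plate-standardised score or position-corrected B-score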
PLK1 inh – PLK1 (human) kinase inhibition; P53350; inhibition, % at 10 µM; 97,000 compounds, 0.53% hits; recombinant PLK1 kinase, TR-FRET peptide phosphorylation;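 active means inhibition of 50% or more in the single-concentration screen; inactive means inhibition below 50%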;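 further: 0% = DMSO max control and 100% = H-89 dihydrochloride min control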
DAT uptake mod – human DAT dopamine uptake with cocaine, either direction; LLC-PK1 hDAT cells, [14C]-dopamine uptake with cocaine IC80; actives deviate in either direction; B-score at 10 µM; 110,000 compounds, 1.3% hits;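 active means Z score or B-score, a plate-position-corrected score, falls beyond the plate's 99.7% confidence bounds, in either direction; inactive means both scores lie inside the 99.7% bounds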;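 further: scored against the spread of the other compound wells on the same plate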
* marks the source's active call; other numbers are inactive results.

`Cc1cc(C)cc(N(C(=O)Cc2cccs2)C(C(=O)NC2CCCCC2)c2ccccn2)c1` (stereo not given) gave Plk1 PBD FP -15, SDO1 yeast rescue -0.91, PTK2B oligo ant -1.7, Cav3 T inh -5.3*, PLK1 inh -9 and DAT uptake mod -0.44.
COC(=O)C1=C(C(=O)OC)[C@@H]2N(Cc3ccccc3)c3ccccc3[C@@]23C[C@@H](CO)N(C(=O)NC2CCCC2)C3=N1 was read as Cav3 T inh -0.53 and DAT uptake mod 0.28.
For Cc1ccc(Cn2ccc(NC(=O)CCSc3nc(-c4ccco4)cc(C(F)(F)F)n3)n2)cc1 the results were Plk1 PBD FP 15, SDO1 yeast rescue -0.51, PTK2B oligo ant 1.1, Cav3 T inh -9*, PLK1 inh -9 and DAT uptake mod 0.0076.
Screening O=C(CN1CCCC1)N1c2ccccc2Sc2ccc(C(F)(F)F)cc21 returned Plk1 PBD FP -15, SDO1 yeast rescue 0.26, PTK2B oligo ant -0.12, Cav3 T inh -0.23, PLK1 inh -15 and DAT uptake mod -0.38.
`O=C([C@H](Cc1ccc(O)cc1)n1cc(CCO)nn1)N1CCNCC1` gave Cav3 T inh 1.3 and DAT uptake mod -0.25.
CC1C/C(=C/c2cccn2C)C(=O)/C(=C/c2cccn2C)C1 (stereo not given) was read as Plk1 PBD FP -210, SDO1 yeast rescue -1.4, PTK2B oligo ant 0.39, Cav3 T inh -14*, PLK1 inh -12 and DAT uptake mod 0.36.
Cc1ccc(S(=O)(=O)Nc2ccc3nc(-c4cccn4C)[nH]c3c2)cc1 was read as Plk1 PBD FP -5, SDO1 yeast rescue 0, PTK2B oligo ant -0.28, Cav3 T inh -5.7*, PLK1 inh -11 and DAT uptake mod -2.9*.
For O=C(CSC1=NC2(CCCCCC2)N=C1c1ccccc1)Nc1ccc2c(c1)OCCO2 the results were SDO1 yeast rescue -0.94.
`CCCOc1ccc(C(=O)NNC(=S)NC(=O)c2cc(-c3ccc(Cl)cc3)nc3ccccc23)cc1` gave Plk1 PBD FP 9, SDO1 yeast rescue -0.11, PTK2B oligo ant -0.64, Cav3 T inh -6.7*, PLK1 inh -14 and DAT uptake mod -0.73.
C=CCSc1nnc(-c2cc3c(-c4ccccc4)nn(C)c3s2)n1C was read as Plk1 PBD FP 8, SDO1 yeast rescue -0.3, PTK2B oligo ant 0.25, PLK1 inh 2 and DAT uptake mod 1.2.
For C=C(C)Cn1c(N2CCC(Cc3ccccc3)CC2)nc2c1c(=O)[nH]c(=O)n2C the results were Plk1 PBD FP 5, SDO1 yeast rescue -1, PTK2B oligo ant -1.4, Cav3 T inh -4* and PLK1 inh -8.
COc1ccc(-c2nc3c(c(=O)n(C)c(=O)n3C)n2CC2CC(c3ccccc3)=NO2)cc1OC (stereo not given) was read as Plk1 PBD FP -3, PTK2B oligo ant -0.27, Cav3 T inh 3.4*, PLK1 inh -1 and DAT uptake mod 2.2.
For COc1ccc(-c2n[nH]c(C)c2-c2ccc(Cl)cc2)c(O)c1 the results were Plk1 PBD FP 5, SDO1 yeast rescue -2.2, PTK2B oligo ant -1.1, Cav3 T inh -1.4, PLK1 inh 0 and DAT uptake mod 0.26.
Screening O=C(Cc1ccc(F)cc1)N/N=C/c1ccncc1 returned SDO1 yeast rescue 0.84.
Screening Cc1ccc(C)c(C(=O)COC(=O)c2ccccc2N2C(=O)C3C4CCC(C4)C3C2=O)c1 (stereo not given) returned Plk1 PBD FP 6, SDO1 yeast rescue -0.56, PTK2B oligo ant -1.3, Cav3 T inh -2.9, PLK1 inh -7 and DAT uptake mod 0.88.
Screening Cc1ccc2cccc(Oc3ncnc4sc(C)c(C)c34)c2n1 returned SDO1 yeast rescue -1.1.
CC(C)C(C(=O)NCC1CCCO1)N(Cc1ccco1)C(=O)CNS(=O)(=O)c1ccc(F)cc1 (stereo not given) was read as Plk1 PBD FP -17, SDO1 yeast rescue 0.4, PTK2B oligo ant 2.4, Cav3 T inh 0.008, PLK1 inh -10 and DAT uptake mod 1.1.
For COc1ccccc1/C=N/NC(=O)CC(=O)NCc1cccnc1 the results were SDO1 yeast rescue 2.
For C=CCCN(C(C(=O)OC)C(C)C)S(=O)(=O)c1ccccc1Br (stereo not given) the results were Cav3 T inh -1.5 and DAT uptake mod -0.82.
`O=C(c1ccc(Cl)c([N+](=O)[O-])c1)N1CCN(c2ccccn2)CC1` gave SDO1 yeast rescue -1.6.
Screening CCOC(=O)N1CCN(C(=O)c2ccc3c(=O)n(Cc4ccccc4)c(=S)[nH]c3c2)CC1 returned Plk1 PBD FP -15, SDO1 yeast rescue 0.23, PTK2B oligo ant 2.3, Cav3 T inh -2.8, PLK1 inh -5 and DAT uptake mod 0.31.
Screening COc1ccccc1C(CC(=O)Nc1ccc(Cl)cc1)c1ccc(OC(C)C)cc1 (stereo not given) returned SDO1 yeast rescue -0.52.
CC(C)C1COC(c2cccc3ccccc23)=N1 (stereo not given) was read as SDO1 yeast rescue -0.78, Cav3 T inh 0.28 and DAT uptake mod 3*.
CCOC(=O)C1=C(C)N2C(=C(C#N)[C@@H]1c1ccc(C(=O)OC)cc1)SC[C@@]2(O)C(C)(C)C was read as Plk1 PBD FP 1, SDO1 yeast rescue -0.4, PTK2B oligo ant -1.3, Cav3 T inh -5.8*, PLK1 inh 11 and DAT uptake mod -0.83.
For COc1ccc(NC2c3ccccc3C(=O)N2Cc2ccco2)cc1OC (stereo not given) the results were SDO1 yeast rescue -0.16, Cav3 T inh 0.34 and DAT uptake mod -0.13.
Screening Cc1cc(C)cc(-n2cc[nH]c2=S)c1 returned SDO1 yeast rescue 1.1.
Screening Cc1ccc(C)c(NC(=O)CSc2nnc(CSc3nc(C)cc(C)n3)n2Cc2ccco2)c1 returned SDO1 yeast rescue -0.07, PTK2B oligo ant 0.85, Cav3 T inh -1.4 and DAT uptake mod 1.7.
For CC1CCN(C(=O)C2CCN(C(=O)c3cc4sccc4n3Cc3ccc(F)cc3)CC2)CC1 the results were Plk1 PBD FP -8, SDO1 yeast rescue -2.2, PTK2B oligo ant -0.24, Cav3 T inh -4.1*, PLK1 inh -6 and DAT uptake mod 1.3.
`COc1ccc(OC)c(S(=O)(=O)N2CCN(c3c(C)cccc3C)CC2)c1` gave Plk1 PBD FP -18, SDO1 yeast rescue -1.2, Cav3 T inh -7.3*, PLK1 inh -9 and DAT uptake mod 0.46.
Screening COC(=O)C1CC(=O)c2sccc2C1 (stereo not given) returned SDO1 yeast rescue 1.6.
`Cc1ccc(S(=O)(=O)NN=C2C3CC4CC(C3)CC2C4)cc1[N+](=O)[O-]` gave SDO1 yeast rescue 0.56.
`CCOc1cc(CNC(C)(C)CO)cc(Br)c1OCc1ccc(Cl)cc1Cl` gave Plk1 PBD FP 9, SDO1 yeast rescue -0.86, PTK2B oligo ant 0.53, Cav3 T inh -0.62, PLK1 inh -10 and DAT uptake mod 2.5*.
`Cc1ccc(CN(C(=O)Cn2nnc3ccccc32)C(C(=O)NCc2ccco2)c2cccs2)cc1` (stereo not given) gave Plk1 PBD FP 7, SDO1 yeast rescue -0.6, PTK2B oligo ant -1.9, Cav3 T inh -9.4*, PLK1 inh 5 and DAT uptake mod -0.39.
Screening COc1ccc(C2c3c(ccc4ccccc34)Oc3ncn4nc(CO/N=C/c5ccccc5)nc4c32)cc1 (stereo not given) returned Plk1 PBD FP -27, SDO1 yeast rescue -0.58, PTK2B oligo ant 0.23, Cav3 T inh -4.6*, PLK1 inh 4 and DAT uptake mod -0.73.
Screening O=C(COC(=O)C1CC2C=CC1C2)Nc1ccc2c(c1)OC(F)(F)O2 (stereo not given) returned Plk1 PBD FP 4, SDO1 yeast rescue -0.51, PTK2B oligo ant 1.4, Cav3 T inh -5.5*, PLK1 inh -11 and DAT uptake mod 2.2.
`COc1ccc(C(=O)COC(=O)CCN2C(=O)[C@@H]3[C@H](C2=O)[C@@H]2C[C@H]3C(Br)C2Br)cc1` (stereo not given in full) gave SDO1 yeast rescue -0.86.
Screening CCCCCCn1nc(C(=O)Nc2nc3c(s2)CCCC3)c2ccccc2c1=O returned SDO1 yeast rescue 0.53.

High-throughput results: PubChem, several laboratories
